Assay results: PubChem BioAssay AID588683 (Broad Institute, 2011); call rule not given here
Measured potencies and affinities stand elsewhere.

molecular target: Kelch-like ECH-associated protein 1 (Homo sapiens) + Nuclear factor erythroid 2-related factor 2 (Homo sapiens) (UniProt Q14145+Q16236); test: Keap1-Nrf2 protein-protein interaction inhibitors, dose response, biochemical, fluorescence polarization, cherry-picked samples (AID 588683); settings: Keap1/Nrf2 peptide fluorescence polarization, plate reader; series mostly up to 26 µM; activity change, negative = inhibition: at the top concentration;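 further: Kelch domain of Keap1 binding a fluorescein-labelled 9mer Nrf2 peptide; more negative means stronger inhibition of peptide binding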
Sequence (Q14145 whole entry, looked up, the tested form may be a part): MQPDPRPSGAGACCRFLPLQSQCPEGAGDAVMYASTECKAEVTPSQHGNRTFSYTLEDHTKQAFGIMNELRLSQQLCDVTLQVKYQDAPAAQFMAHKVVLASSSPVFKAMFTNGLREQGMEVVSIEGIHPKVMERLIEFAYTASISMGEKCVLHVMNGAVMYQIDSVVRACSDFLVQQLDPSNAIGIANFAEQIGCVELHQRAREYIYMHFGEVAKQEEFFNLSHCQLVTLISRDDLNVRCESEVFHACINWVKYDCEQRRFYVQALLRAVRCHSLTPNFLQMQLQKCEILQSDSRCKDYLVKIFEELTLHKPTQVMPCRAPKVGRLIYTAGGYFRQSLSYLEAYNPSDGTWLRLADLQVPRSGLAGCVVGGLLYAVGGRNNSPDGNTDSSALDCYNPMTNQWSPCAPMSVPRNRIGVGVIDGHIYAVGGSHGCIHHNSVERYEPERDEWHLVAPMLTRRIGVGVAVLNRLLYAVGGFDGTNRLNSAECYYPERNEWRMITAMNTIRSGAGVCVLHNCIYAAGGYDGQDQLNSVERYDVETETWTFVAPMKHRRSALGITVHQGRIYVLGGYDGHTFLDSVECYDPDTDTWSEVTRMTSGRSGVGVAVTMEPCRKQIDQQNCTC
Sequence (Q16236 whole entry, looked up, the tested form may be a part): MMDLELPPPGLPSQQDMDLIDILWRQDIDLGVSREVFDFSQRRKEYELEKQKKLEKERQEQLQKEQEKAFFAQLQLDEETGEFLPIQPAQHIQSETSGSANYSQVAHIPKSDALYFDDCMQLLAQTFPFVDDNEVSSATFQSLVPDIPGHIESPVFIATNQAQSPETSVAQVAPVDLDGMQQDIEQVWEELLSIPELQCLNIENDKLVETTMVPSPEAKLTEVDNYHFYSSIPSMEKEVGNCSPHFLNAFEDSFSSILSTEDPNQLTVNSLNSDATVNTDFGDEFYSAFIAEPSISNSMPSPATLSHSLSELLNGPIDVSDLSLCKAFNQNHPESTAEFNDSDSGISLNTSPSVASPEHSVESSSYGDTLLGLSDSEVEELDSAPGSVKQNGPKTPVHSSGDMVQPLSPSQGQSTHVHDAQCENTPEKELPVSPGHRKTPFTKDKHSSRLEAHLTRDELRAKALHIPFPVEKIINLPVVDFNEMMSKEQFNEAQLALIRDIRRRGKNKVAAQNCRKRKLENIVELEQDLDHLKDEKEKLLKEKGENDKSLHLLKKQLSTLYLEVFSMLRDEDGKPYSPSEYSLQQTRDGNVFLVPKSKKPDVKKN

Activity change, negative = inhibition, inactive:
COc1ccc(C2c3ccc(O)cc3Oc3ncn(CCCO)c(=N)c32)cc1OC (stereo not drawn) -8.41%, CC(=O)Nc1c(N)c2ccccc2oc1=O -4.6%, O=C(NNS(=O)(=O)c1ccc(F)cc1)c1ccc(O)cc1 -13.2%, C=CCOC(=O)C1=C[C@H](c2csc3ccccc23)C[C@H](OCc2ccc(CO)cc2)O1 -4.86%, N=c1c(C(=O)NC2CCCC2)cc2c(=O)n3ccccc3nc2n1C1CCCCC1 1.05%, Cc1ccc2cc(CN(CCCO)S(=O)(=O)c3cccc4nsnc34)c(=O)[nH]c2c1C -7.45%, CCCCCCOC(=O)C(C#N)c1nc2ccccc2nc1N1CCOCC1 (stereo not drawn) -1.81%, COc1ccc(N(Cc2ccccc2)S(=O)(=O)c2cccc(C(=O)Nc3ncccc3C)c2)cc1 -5.02%, CC1(C)CC(=O)C2=C(C1)OC1=C(C2)C(=O)CC(C)(C)C1 -5.94%, C=CCn1c(=O)/c(=C\c2ccsc2)s/c1=C(/C#N)C(=O)NCCN1CCOCC1 -4.59%, O=C(Nn1cnnc1)c1ccc(Cl)c(Cl)c1 4.89%, COC(=O)c1cccc(NC(=O)NC(=O)c2ccc(Cl)cc2)c1 -10%, CC(=O)Nc1ccc(NS(=O)(=O)c2ccc3c(c2)oc(=O)n3C)cc1 -3.36%, COc1ccc(-c2cc(C(F)(F)F)c3c(N)c(C(=O)NCCSC)sc3n2)cc1 11.6%, COc1cc(Cl)c(C)cc1NCC(=O)Nc1cccc(S(=O)(=O)N2CCCC2)c1 -4.11%, Cc1ccc(C(=O)N/C(=C\c2ccc(-c3ccccc3[N+](=O)[O-])o2)C(=O)NCCCN(C)C)cc1 -4.73%, CN1/C(=C\C=C(/C#N)C(=O)Nc2ccc(Cl)cc2)C(C)(C)c2ccccc21 19.3%, O=C(Cc1ccc(S(=O)(=O)N2CCOCC2)s1)Nc1nc2c(s1)CCCC2 1.26%, Nc1c(Cl)ncnc1NCc1ccccc1 -12.4%, CNC(=S)Nc1cccc(C(=O)OC)c1 1.38%, Cc1ccc(NC(=O)CN2C(=O)NC3(CCCCCC3)C2=O)cc1Cl 3.73%, C=CCn1c(=O)/c(=C/c2ccsc2)s/c1=C(\C#N)C(=O)NCCN1CCOCC1 -7.84%, CCCCN(C(=O)CC1CCCCC1)c1c(N)n(CC(C)C)c(=O)[nH]c1=O -8.63%, O=[N+]([O-])c1ccc(S(=O)(=O)c2ccccc2)nc1 -12.1%, CCOC(=O)C1=C(CSc2nc3c(cc2C#N)CN(C)CC3)OC(N)=C(C#N)C1c1ccncc1 (stereo not drawn) 0.422%, CCOc1ccc(NC(=O)COC(=O)CCN2C(=O)C3CC=CCC3C2=O)cc1OCC (stereo not drawn) -10.6%, COc1ccc(NS(=O)(=O)c2ccc(F)c(Cl)c2)cn1 -13.4%, Cn1nc(C(=O)NNC(=O)Cc2ccc(S(=O)(=O)N3CCOCC3)s2)c2ccccc2c1=O 0.832%, Cc1snc(S(=O)(=O)/C(C#N)=N/Nc2cccc(C(F)(F)F)c2)c1C#N 0.963%, COc1ccccc1N(C)S(=O)(=O)c1ccc(C(=O)NCc2ccccc2CN2CCCC2)cc1 -4.38%, CCOc1ccc(C(=O)COC(=O)c2nn(CC)c(=O)c3ccccc23)cc1 -7.02%, O=C(/C=C/c1ccccc1Cl)NCCCn1ccnc1 -9.01%, O=c1ccc2cc3c4c(c2o1)CCCN4CCC3 -45.4%, O=C(CN1CCN(C(=O)CNC(=O)c2ccc3c(c2)OCO3)CC1)Nc1ccc(F)cc1 -6.38%, CN1CC=C2C(C#N)=C(N)C(C#N)(C#N)C(c3ccsc3)C2C1 (stereo not drawn) -0.634%, Cc1ccc(C2=CC(c3cccs3)n3nnnc3N2)cc1 (stereo not drawn) 2.17%, Fc1ccc(C2=CC(c3ccco3)n3ncnc3N2)cc1 (stereo not drawn) -8.23%, c1ccc(Nc2nc3ccccc3n3nnnc23)cc1 -21.3%
